Screens: PubChem, National Center for Advancing Translational Sciences (NCATS)
B2AR arrestin ag – ADRB2 beta-arrestin recruitment | P07550 | HTLA Tango cells, beta-arrestin recruitment, luciferase luminescence, 18 h | Potency, µM (highest dose often 46.1 µM), usual class: activators | 44,000 tested, under 10 active | AID 1347077
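First, Tango cells carrying beta2-AR and beta-arrestin fusions received compound up to 46 microM. After 18 hr at 37 degrees C, luciferase substrate was added for 15 minutes, then luminescence gave %Activity for curve fitting.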
GALC G270D up – galactocerebrosidase G270D activity enhancement, cell-based. P54803. 145M-Twi-hGALC-G270D cells (Twitcher mouse brain line with human GALC G270D), HMU-beta-Gal fluorescence, 48 h. Potency, µM (highest dose often 57.5 µM), usual class: activators. hit rate 0.1% among 45,000; further: nearly all actives have a fitted effect of over 65% in size
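Brain-derived Twitcher mouse 145M-Twi cells stably expressing human GALC-G270D or wild-type GALC, treated live, then residual GALC activity read by fluorescence of HMU-b-Gal substrate (0.1 mM final) in citrate-phosphate buffer pH 5.2 with sodium taurocholate. Signal increase indicates enhancement.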
FH mod – Identification of activators of human fumarate hydratase by quantitative high-throughput screening. Fumarate hydratase, mitochondrial (Homo sapiens), P07954. FH coupled MDH/diaphorase resazurin fluorescence, 15 min. Potency, µM (highest dose often 79.9 µM), hits mostly inhibitors. hit rate 0.22% among 54,000; further: the screen sought activators but most active calls are inhibition curves; nearly all actives have a fitted effect of over 45% in size
Target sequence (P07954 whole entry, looked up): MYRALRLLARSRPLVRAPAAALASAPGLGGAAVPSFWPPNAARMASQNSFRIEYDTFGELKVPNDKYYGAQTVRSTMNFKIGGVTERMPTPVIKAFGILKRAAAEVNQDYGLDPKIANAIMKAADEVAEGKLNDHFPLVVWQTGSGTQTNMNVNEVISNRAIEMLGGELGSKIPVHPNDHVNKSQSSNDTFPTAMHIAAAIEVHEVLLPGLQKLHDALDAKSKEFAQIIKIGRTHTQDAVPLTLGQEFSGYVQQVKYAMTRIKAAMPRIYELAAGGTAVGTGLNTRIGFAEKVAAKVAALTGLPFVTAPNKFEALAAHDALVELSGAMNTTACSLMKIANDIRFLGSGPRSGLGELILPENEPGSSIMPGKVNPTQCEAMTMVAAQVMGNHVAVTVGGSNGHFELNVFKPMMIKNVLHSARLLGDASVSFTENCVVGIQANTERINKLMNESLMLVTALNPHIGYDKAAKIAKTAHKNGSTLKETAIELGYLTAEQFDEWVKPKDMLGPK
GPR32 ag – agonists of human resolvin D1 receptor DRV1 (GPR32). O75388. CHO-K1 GPR32 beta-arrestin PathHunter luminescence, 90 min; zero percent set by DMSO-only wells. activation, % at 76.9 µM. hit rate 2.5% among 48,000;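 active means activation of at least 60% and not above a set upper limit, about 1 call in 100 departs from these limits; inconclusive means activation of 40% to 60%, or above that upper limit; inactive means activation under 40%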
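Engineered CHO-K1 line co-expressing GPR32-ProLink and EA-beta-arrestin. Compound treatment lasted 90 min at 37 °C. Luminescence was recorded after 1 h with substrate at ambient temperature, relative to DMSO basal wells.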
Of the large screens only hits and unclear results are named; the others gave an inactive call; ! = not active in a repeat. Shown are actives, neighbours in structure and some others; about 2.8% of the full set was active somewhere. Unless noted, the call rests on the fitted dose curve; in most records, active means well fitted curve in the direction sought with a large enough effect; inconclusive means small, poorly fitted or top-dose-only effect, or another doubt; inactive means no such curve, though single readings can be large; an effect the other way counts as inactive or inconclusive.

CCOc1ccccc1N1CC(c2nc3ccccc3n2CCOc2ccc(OC)cc2)CC1=O (stereo not drawn)	FH mod inconclusive, GPR32 ag 80
CC(=O)c1cccc(NC(=O)CCS(=O)(=O)c2ccc(Br)s2)c1	none
O=C(COc1ccccc1)Nc1nnc(SCc2cc(=O)c3ccccc3[nH]2)s1	GPR32 ag inconclusive
N#Cc1ccc(-c2c(-c3ncn[nH]3)sc(N3CCOCC3)c2C#N)c(F)c1	none (no result: B2AR arrestin ag, GALC G270D up, GPR32 ag)
CCN(CC)CCOc1ccccc1C(=O)CCc1ccccc1	GPR32 ag 107 (no result: B2AR arrestin ag)
CC(C)(C)C1CCc2c(sc(NC(=O)Cn3nnc(-c4ccccc4Cl)n3)c2C#N)C1 (stereo not drawn)	FH mod inconclusive, GPR32 ag 89
Cc1ccc(NC(=O)C2CCN(S(=O)(=O)c3cccc4nonc34)CC2)cc1C	GPR32 ag 101
COc1ccccc1N1CCN(CC(O)COc2ccc(Cl)c(C)c2)CC1 (stereo not drawn)	GPR32 ag 118
CC(=O)Nc1cc(-c2ccccc2)nn1Cc1cccc(Cl)c1	none
COc1ccc(Cl)cc1N(C)C(=O)C(=O)Nc1ccc2nc3n(c(=O)c2c1)CCCCC3	GPR32 ag 80
CC(=O)OC1C(CO)OC(O[C@H]2[C@H](OC(=O)[C@]34CCC(C)(C)C[C@H]3C3=CCC5[C@@]6(C)CC[C@H](O[C@@H]7O[C@H](C(=O)O)[C@@H](O)[C@H](O[C@@H]8OC[C@@H](O)[C@H](O)[C@H]8O)[C@H]7O[C@@H]7O[C@H](CO)[C@H](O)[C@H](O)[C@H]7O)[C@@](C)(C=O)C6CC[C@@]5(C)[C@]3(C)C[C@H]4O)O[C@H](C)[C@H](OC3OC(C)C(OC4OCC(O)C(O)C4O)C(O)C3O)[C@@H]2O)C(O)C1O (stereo partly drawn)	none (no result: B2AR arrestin ag, GALC G270D up, GPR32 ag)
Cc1ccc(NC(=O)CCS(=O)(=O)c2ccc(Br)s2)c(Br)c1	GPR32 ag 71
OCCN1CCN(CCCN2c3ccccc3Sc3ccc(C(F)(F)F)cc32)CC1	none (no result: B2AR arrestin ag)
CC1(C)CC[C@]23CO[C@@]4(CCC5[C@@]6(C)CC[C@H](O[C@@H]7OC[C@H](O[C@@H]8O[C@H](CO)[C@@H](O)[C@H](O)[C@H]8O[C@@H]8OC[C@@H](O)[C@H](O)[C@H]8O)[C@H](O)[C@H]7O)[C@@](C)(CO)C6CC[C@@]5(C)[C@]4(C)CC2=O)[C@@H]3C1 (stereo partly drawn)	none (no result: B2AR arrestin ag, GALC G270D up, GPR32 ag)
N=c1n(CCN2CCCCC2)c2ccccc2n1CC(O)COc1ccc(Cl)cc1Cl (stereo not drawn)	GPR32 ag 70
COC(=O)c1cc(Nc2nc3ccccc3nc2NS(=O)(=O)c2ccc(C)cc2)ccc1Cl	FH mod inconclusive, GPR32 ag 98.8
CCCCn1ccc(N2CCC(c3ccccc3)CC2)c(Cl)c1=O	none (no result: B2AR arrestin ag, GALC G270D up, GPR32 ag)
CCOc1ccc(CNC(=O)CSc2cc(=O)n(CC)c3ccccc23)cc1	none
CCc1ccc(C2c3c(-c4ccccc4O)n[nH]c3C(=O)N2Cc2ccncc2)cc1 (stereo not drawn)	B2AR arrestin ag inconclusive, FH mod inconclusive
C[C@@H](O)[C@H](N)C(=O)N1CCC[C@H]1C(=O)N1CCC[C@H]1C(=O)N[C@H](C(N)=O)[C@@H](C)O	none (no result: B2AR arrestin ag, GALC G270D up, GPR32 ag)
O=C(O)c1ccc2nc(-c3cc4cc(F)ccc4oc3=O)[nH]c2c1	none
CCOc1ccc(CCNC(=O)CN2CCN(Cc3ccc(Cl)cc3)C2=O)cc1OCC	none
CCCC(NC(=O)/C(C#N)=C/c1cccc(Br)n1)c1ccccc1 (stereo not drawn)	none (no result: B2AR arrestin ag, GALC G270D up, GPR32 ag)
CCc1c(C)c2ccc3c(c2oc1=O)CN(Cc1ccccc1)CO3	GALC G270D up 25µM
Cc1cc(-n2ccnc(NCCc3ccc(S(N)(=O)=O)cc3)c2=O)ccc1Br	GPR32 ag 119.9
CCOC(=O)c1noc2ncn(CC(=O)Nc3ccc(C)c(F)c3)c(=O)c12	GPR32 ag 76
CC(C)c1nnc(NC(=O)c2nc(SCc3ccc(F)cc3)ncc2Cl)s1	GPR32 ag 109
C=C(C=O)[C@]1(O)C[C@@]2(C)C(=CC1=O)C=C[C@H](OC(=O)/C=C/C=C/[C@H](C)CC)[C@@H]2C	none (no result: B2AR arrestin ag, GALC G270D up, GPR32 ag)
O=C(Nc1ccc(F)cc1)c1ccc(Cn2nc(N3CCN(c4ccccc4)CC3)ccc2=O)o1	none
CC(CN1c2ccccc2Sc2ccccc21)N(C)C (stereo not drawn)	FH mod inconclusive, GPR32 ag 108! (no result: B2AR arrestin ag)
CCOC(=O)c1ccc(NC(=O)Cn2nc(SC)c(S(=O)(=O)c3ccc(Cl)cc3)c2N)cc1	FH mod inconclusive, GPR32 ag 69.5
O=C(O)c1ccc2nc(-c3cc4cccc(O)c4oc3=O)[nH]c2c1	FH mod 22.4µM
Cc1cccc(C)c1OCC(=O)Nc1nonc1-c1ccc(Br)cc1	none
COc1ccc(N2CCN(CC(O)COc3ccc(C(C)(C)C)cc3)CC2)cc1 (stereo not drawn)	none
CN1CCC(c2c(O)cc(O)c3c(=O)cc(-c4ccccc4Cl)oc23)C1CO (stereo not drawn)	none (no result: B2AR arrestin ag, GALC G270D up, GPR32 ag)
CC(=O)c1ccc(N2CCN(C(=O)C3CCN(S(=O)(=O)c4ccc(Br)s4)CC3)CC2)cc1	GPR32 ag 87
CCOc1cc(C(=O)Nc2ccc(NC(=O)c3cc4ccccc4o3)c(OC)c2)cc(OCC)c1OCC	GPR32 ag 105
Cc1ccc(Cl)cc1-n1ncc2c(NC3CCCCCC3)ncnc21	GPR32 ag inconclusive
COC(=O)c1c(NC(=O)c2nc(SCc3ccc(F)cc3)ncc2Cl)sc2c1CCCC2	none
CSc1nc(N)c2ncn([C@@H]3O[C@H](COP(=O)(O)OP(=O)(O)OP(=O)(O)O)C(O)[C@H]3O)c2n1 (stereo partly drawn)	none (no result: B2AR arrestin ag, GALC G270D up, GPR32 ag)
CCOc1ccc(CCNC(=O)CN2CCN(Cc3ccc(F)cc3Cl)C2=O)cc1OCC	GPR32 ag 75
Cc1ccc(CNC(=O)Cn2nc(N3CCN(c4ccccc4)CC3)ccc2=O)cc1	none
Cc1cc(NC(=O)CCc2nc3cccnc3n2-c2ccccc2)ccc1Br	GPR32 ag 66
C[C@@H]1O[C@@H](O[C@H]2[C@H](OC(C#N)c3ccc(O)cc3)O[C@H](CO)[C@@H](O)[C@@H]2O)[C@H](O)[C@H](O)[C@H]1O (stereo partly drawn)	none (no result: B2AR arrestin ag, GALC G270D up, GPR32 ag)
COc1ccc(OCc2nc(-c3ccc(-n4cccc4)cc3)no2)cc1	GPR32 ag 117
OCCN1CCN(CC/C=C2/c3ccccc3Sc3ccc(C(F)(F)F)cc32)CC1	FH mod inconclusive, GPR32 ag 62! (no result: B2AR arrestin ag)
Cc1ccc(NS(=O)(=O)c2ccc3nc(-c4ccccc4)[nH]c3c2)c(Br)c1	GPR32 ag inconclusive
Cc1[nH]c2ccccc2c1C1(O)C(=O)N(Cc2ccccc2Cl)c2ccccc21 (stereo not drawn)	FH mod inconclusive, GPR32 ag 105
Cc1cc2[nH]c(=O)c(=O)[nH]c2cc1S(=O)(=O)N1CCN(c2ccccc2F)CC1	GPR32 ag 70
Cc1ccc(-n2ncc3c(N4CCN(Cc5ccccc5)CC4)ncnc32)cc1C	GPR32 ag 75
COc1cccc(OCc2cc(=O)n3c(-c4ccccc4)csc3n2)c1	B2AR arrestin ag inconclusive, GPR32 ag 121
C=CCCN1CCC2(CC1)CN(C(=O)c1c(F)cccc1F)c1ccc(Cl)cc12	none (no result: B2AR arrestin ag, GALC G270D up, GPR32 ag)
CCOc1ccc(C(=O)NCCc2sc(-c3cccc(F)c3)nc2C)cc1OCC	none
